{"source": "PubChem BioAssay", "note": "The source made the active and inactive calls.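 How the source made its calls: active means RAM network inhibition above 8.4% in each of two replicates, 3 SD over the compound average; inconclusive means above 8.4% inhibition in only one replicate; inactive means 8.4% inhibition or less in each replicate.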"}
{"experiment": "RAM signaling pathway blockade in yeast – S. cerevisiae, Pdr1DBD-CYC8 efflux-inhibited sensitized strain, primary screen (AID 1298);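 further: 0% = DMSO untreated cells without growth and 100% = 10 µM 1-NA-PP1 full growth; higher means more yeast growth rescued from 5-FOA killing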", "conditions": "S. cerevisiae cbk1-as DSE1-URA3 strain, 5-FOA growth OD615, 2 d; at 50 µM; stronger effect = higher value"}
{"smiles": "Cc1cc(NC(=O)C2CC(c3ccc(F)cc3)=NO2)no1", "note": "(stereo unspecified)", "RAM network inhibition": "4.62% (inactive)"}
{"smiles": "CN1CCN(Cc2nc3c(c(=O)n(C)c(=O)n3C)n2CCc2ccccc2)CC1", "RAM network inhibition": "2.53% (inactive)"}
{"smiles": "CCOC(=O)c1ccc(NC(=O)CSc2nc3c(c(=O)n2-c2ccccc2OC)SCC3)cc1", "RAM network inhibition": "3.9% (inactive)"}
{"smiles": "C=COCCn1c(-c2nonc2N)nc2ccccc21", "RAM network inhibition": "6.18% (inactive)"}
{"smiles": "Cc1cc(OCC(=O)Nc2cc(-c3nn4c(C)nnc4s3)ccc2C)ccc1Cl", "RAM network inhibition": "6.32% (inactive)"}
{"smiles": "O=C(Cn1cc2c(n1)CCCCC2)NCc1ccccc1", "RAM network inhibition": "3.47% (inactive)"}
{"smiles": "COc1cccc(N2CCN(C(=O)c3ccc4nc(N5CCCCC5)sc4c3)CC2)c1", "RAM network inhibition": "6.67% (inactive)"}
{"smiles": "CCOC(=O)c1c(C)oc2cc(Br)c(O)c(Br)c12", "RAM network inhibition": "0.68% (inactive)"}
{"smiles": "O=C(CSc1ccc2nnc(-c3ccccn3)n2n1)NCc1ccc2c(c1)OCO2", "RAM network inhibition": "1.66% (inactive)"}
{"smiles": "Cc1ccnc(N2C(=O)c3ccccc3C2Nc2cccc(C)c2C)c1", "note": "(stereo unspecified)", "RAM network inhibition": "6.56% (inactive)"}
{"smiles": "COc1cccc(/C=C2\\N=C(SC)SC2=O)c1OC", "RAM network inhibition": "8.12% (inactive)"}
{"smiles": "Cn1c(NC(=O)c2ccc(Cl)cc2Cl)cc(=O)n(C)c1=O", "RAM network inhibition": "-0.2% (inactive)"}
{"smiles": "CC(=O)Nc1cccc(N2C(=O)CC(Cc3ccccc3)C2=O)c1", "note": "(stereo unspecified)", "RAM network inhibition": "7.45% (inactive)"}
{"smiles": "COC(=O)C(C)NC(=O)C1CCCN1S(=O)(=O)c1cc(C)c(Cl)cc1C", "note": "(stereo unspecified)", "RAM network inhibition": "0.4% (inactive)"}
{"smiles": "Cc1ccc(N(C(=O)CC2NC(=O)NC2=O)C2(C(=O)NC3CCCC3)CCCCC2)cc1", "note": "(stereo unspecified)", "RAM network inhibition": "3.14% (inactive)"}
{"smiles": "CC1(C)CC(=O)C=C(Nc2ccccc2F)C1", "RAM network inhibition": "1.22% (inactive)"}
